According to the supplement of paper PMC11732987, “Enantioselective OTUD7B fragment discovery through chemoproteomics screening and high-throughput optimisation” (Communications Chemistry, 2025):

How the values were obtained:
Assay in all cases: log2 ratio of Biotin-Ahx-Ub-VS probe labelling (fragment/DMSO); higher = less target engagement (more negative = stronger competition), active = hit call of the paper (q ≤ 0.05, log2 ratio ≤ -1)
Conditions in all cases: compound concentration: 200 uM; treatment time: 3 h
USP34 = USP34 (UniProt Q70CQ2)
Summary of the method: (§1)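 The table lists average log2 ratios of fragment over vehicle, from an unpaired t-test on global-median-normalised Spectronaut label-free quantities. Proteins with ≥2 unique peptides were used. Samples were HEK293T lysate (495 µg) treated in triplicate with fragment at 200 µM or vehicle for 3 h, then with Biotin-Ahx-Ub-VS (0.5 µM final) for 1 h, with labelled DUBs NeutrAvidin-enriched and run by diaPASEF LC-MS/MS.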

USP36 = biological target: T1, USP36 (UniProt Q9P275)
T1 sequence (whole entry): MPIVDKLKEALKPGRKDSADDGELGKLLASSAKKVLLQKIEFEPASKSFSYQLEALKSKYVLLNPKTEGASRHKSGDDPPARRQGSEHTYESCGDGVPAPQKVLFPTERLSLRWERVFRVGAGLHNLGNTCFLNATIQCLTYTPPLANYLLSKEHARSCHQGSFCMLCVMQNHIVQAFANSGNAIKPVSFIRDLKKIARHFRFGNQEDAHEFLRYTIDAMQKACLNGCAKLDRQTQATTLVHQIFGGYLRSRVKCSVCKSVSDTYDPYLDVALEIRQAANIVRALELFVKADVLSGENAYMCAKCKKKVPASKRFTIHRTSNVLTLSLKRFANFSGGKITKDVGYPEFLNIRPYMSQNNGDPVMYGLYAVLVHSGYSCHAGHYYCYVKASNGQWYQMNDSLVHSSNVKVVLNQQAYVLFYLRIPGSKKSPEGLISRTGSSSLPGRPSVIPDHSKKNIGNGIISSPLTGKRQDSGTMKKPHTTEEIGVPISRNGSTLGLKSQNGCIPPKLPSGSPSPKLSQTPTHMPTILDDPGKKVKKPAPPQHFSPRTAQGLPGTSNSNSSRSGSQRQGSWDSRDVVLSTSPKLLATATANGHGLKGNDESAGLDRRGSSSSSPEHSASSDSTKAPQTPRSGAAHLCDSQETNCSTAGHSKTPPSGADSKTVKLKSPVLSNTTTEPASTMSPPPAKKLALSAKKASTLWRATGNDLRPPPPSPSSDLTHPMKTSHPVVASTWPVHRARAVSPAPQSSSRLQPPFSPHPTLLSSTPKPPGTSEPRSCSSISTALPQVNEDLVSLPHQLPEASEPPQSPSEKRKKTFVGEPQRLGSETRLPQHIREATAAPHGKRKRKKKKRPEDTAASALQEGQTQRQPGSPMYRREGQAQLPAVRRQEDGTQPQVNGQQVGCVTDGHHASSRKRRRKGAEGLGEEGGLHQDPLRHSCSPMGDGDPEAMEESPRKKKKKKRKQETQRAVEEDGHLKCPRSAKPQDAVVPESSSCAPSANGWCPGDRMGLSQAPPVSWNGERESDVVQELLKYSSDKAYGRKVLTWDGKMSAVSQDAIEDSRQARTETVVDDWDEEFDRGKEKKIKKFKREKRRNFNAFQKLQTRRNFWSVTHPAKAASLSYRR
Summary of the method: as §1

USP38 = biological target: T2, USP38 (UniProt Q8NB14)
T2 sequence (whole entry): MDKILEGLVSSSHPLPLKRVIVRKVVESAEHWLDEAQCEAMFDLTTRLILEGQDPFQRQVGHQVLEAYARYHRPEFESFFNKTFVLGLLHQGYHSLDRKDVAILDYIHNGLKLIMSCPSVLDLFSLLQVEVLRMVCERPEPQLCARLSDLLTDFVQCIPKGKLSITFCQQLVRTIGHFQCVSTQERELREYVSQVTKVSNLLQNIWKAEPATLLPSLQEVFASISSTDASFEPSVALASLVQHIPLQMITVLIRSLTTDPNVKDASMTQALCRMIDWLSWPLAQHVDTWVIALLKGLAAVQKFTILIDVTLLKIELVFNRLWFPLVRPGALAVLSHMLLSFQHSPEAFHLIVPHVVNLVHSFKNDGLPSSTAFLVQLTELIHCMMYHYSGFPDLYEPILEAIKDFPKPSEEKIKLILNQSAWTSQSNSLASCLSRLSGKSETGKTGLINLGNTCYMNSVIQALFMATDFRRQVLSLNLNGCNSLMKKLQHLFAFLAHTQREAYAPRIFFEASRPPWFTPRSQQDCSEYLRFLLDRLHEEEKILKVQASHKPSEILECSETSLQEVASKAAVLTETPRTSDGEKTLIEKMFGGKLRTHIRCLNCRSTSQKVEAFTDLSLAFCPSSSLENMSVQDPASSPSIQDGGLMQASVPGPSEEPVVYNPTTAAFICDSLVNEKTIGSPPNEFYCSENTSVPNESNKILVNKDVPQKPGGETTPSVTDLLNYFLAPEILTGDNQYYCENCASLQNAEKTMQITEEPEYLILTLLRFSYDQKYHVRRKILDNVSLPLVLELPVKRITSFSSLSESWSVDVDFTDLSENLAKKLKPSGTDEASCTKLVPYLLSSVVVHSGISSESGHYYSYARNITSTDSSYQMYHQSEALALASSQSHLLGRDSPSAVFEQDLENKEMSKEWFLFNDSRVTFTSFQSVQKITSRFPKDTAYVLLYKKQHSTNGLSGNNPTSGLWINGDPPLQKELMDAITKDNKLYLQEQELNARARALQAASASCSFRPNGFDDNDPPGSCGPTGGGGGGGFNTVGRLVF
Summary of the method: as §1

USP39 = biological target: T3, USP39 (UniProt Q53GS9)
T3 sequence (whole entry): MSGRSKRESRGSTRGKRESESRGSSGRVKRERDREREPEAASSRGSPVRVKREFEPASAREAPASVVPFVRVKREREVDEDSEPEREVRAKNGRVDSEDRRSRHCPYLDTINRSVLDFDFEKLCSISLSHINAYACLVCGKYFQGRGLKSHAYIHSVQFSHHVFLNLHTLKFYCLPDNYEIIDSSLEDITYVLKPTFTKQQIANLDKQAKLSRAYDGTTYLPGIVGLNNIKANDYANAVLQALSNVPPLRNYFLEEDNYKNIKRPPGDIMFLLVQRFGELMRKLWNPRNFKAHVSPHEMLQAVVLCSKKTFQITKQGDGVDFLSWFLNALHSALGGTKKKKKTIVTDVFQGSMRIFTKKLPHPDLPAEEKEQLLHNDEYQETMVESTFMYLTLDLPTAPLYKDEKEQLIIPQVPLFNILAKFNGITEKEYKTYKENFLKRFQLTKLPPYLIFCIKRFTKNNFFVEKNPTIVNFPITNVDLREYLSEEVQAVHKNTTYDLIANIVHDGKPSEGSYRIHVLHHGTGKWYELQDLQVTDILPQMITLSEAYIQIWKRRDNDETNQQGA
Summary of the method: as §1

USP4 = biological target: T4, USP4 (UniProt Q13107)
T4 sequence (whole entry): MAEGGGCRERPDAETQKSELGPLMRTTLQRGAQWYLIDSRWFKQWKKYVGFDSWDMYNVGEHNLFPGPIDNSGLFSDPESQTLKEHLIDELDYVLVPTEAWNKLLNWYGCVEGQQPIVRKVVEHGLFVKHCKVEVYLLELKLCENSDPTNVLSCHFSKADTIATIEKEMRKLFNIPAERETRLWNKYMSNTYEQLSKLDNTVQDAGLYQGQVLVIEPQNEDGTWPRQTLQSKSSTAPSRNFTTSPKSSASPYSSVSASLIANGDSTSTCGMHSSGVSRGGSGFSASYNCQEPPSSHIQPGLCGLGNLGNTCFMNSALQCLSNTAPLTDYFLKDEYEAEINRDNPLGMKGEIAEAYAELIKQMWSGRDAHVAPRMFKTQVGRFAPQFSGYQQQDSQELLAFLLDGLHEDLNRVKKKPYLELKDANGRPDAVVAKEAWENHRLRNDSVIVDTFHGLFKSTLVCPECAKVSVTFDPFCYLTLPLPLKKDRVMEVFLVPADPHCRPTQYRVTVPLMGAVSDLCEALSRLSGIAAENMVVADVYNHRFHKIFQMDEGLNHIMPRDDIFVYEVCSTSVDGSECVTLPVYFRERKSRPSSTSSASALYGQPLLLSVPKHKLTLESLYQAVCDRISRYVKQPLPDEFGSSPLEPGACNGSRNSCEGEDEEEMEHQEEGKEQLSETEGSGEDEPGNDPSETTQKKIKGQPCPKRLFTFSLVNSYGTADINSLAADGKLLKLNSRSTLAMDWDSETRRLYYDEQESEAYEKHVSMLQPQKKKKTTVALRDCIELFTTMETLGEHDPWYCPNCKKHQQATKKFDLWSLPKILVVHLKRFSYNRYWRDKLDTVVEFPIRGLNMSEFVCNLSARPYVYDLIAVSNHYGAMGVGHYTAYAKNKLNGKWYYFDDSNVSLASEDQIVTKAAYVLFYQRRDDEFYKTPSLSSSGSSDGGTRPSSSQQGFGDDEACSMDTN
Summary of the method: as §1

Measured: log2 ratio of Biotin-Ahx-Ub-VS probe labelling

Chain of USP34 (Q70CQ2 whole entry, the tested form may be a part): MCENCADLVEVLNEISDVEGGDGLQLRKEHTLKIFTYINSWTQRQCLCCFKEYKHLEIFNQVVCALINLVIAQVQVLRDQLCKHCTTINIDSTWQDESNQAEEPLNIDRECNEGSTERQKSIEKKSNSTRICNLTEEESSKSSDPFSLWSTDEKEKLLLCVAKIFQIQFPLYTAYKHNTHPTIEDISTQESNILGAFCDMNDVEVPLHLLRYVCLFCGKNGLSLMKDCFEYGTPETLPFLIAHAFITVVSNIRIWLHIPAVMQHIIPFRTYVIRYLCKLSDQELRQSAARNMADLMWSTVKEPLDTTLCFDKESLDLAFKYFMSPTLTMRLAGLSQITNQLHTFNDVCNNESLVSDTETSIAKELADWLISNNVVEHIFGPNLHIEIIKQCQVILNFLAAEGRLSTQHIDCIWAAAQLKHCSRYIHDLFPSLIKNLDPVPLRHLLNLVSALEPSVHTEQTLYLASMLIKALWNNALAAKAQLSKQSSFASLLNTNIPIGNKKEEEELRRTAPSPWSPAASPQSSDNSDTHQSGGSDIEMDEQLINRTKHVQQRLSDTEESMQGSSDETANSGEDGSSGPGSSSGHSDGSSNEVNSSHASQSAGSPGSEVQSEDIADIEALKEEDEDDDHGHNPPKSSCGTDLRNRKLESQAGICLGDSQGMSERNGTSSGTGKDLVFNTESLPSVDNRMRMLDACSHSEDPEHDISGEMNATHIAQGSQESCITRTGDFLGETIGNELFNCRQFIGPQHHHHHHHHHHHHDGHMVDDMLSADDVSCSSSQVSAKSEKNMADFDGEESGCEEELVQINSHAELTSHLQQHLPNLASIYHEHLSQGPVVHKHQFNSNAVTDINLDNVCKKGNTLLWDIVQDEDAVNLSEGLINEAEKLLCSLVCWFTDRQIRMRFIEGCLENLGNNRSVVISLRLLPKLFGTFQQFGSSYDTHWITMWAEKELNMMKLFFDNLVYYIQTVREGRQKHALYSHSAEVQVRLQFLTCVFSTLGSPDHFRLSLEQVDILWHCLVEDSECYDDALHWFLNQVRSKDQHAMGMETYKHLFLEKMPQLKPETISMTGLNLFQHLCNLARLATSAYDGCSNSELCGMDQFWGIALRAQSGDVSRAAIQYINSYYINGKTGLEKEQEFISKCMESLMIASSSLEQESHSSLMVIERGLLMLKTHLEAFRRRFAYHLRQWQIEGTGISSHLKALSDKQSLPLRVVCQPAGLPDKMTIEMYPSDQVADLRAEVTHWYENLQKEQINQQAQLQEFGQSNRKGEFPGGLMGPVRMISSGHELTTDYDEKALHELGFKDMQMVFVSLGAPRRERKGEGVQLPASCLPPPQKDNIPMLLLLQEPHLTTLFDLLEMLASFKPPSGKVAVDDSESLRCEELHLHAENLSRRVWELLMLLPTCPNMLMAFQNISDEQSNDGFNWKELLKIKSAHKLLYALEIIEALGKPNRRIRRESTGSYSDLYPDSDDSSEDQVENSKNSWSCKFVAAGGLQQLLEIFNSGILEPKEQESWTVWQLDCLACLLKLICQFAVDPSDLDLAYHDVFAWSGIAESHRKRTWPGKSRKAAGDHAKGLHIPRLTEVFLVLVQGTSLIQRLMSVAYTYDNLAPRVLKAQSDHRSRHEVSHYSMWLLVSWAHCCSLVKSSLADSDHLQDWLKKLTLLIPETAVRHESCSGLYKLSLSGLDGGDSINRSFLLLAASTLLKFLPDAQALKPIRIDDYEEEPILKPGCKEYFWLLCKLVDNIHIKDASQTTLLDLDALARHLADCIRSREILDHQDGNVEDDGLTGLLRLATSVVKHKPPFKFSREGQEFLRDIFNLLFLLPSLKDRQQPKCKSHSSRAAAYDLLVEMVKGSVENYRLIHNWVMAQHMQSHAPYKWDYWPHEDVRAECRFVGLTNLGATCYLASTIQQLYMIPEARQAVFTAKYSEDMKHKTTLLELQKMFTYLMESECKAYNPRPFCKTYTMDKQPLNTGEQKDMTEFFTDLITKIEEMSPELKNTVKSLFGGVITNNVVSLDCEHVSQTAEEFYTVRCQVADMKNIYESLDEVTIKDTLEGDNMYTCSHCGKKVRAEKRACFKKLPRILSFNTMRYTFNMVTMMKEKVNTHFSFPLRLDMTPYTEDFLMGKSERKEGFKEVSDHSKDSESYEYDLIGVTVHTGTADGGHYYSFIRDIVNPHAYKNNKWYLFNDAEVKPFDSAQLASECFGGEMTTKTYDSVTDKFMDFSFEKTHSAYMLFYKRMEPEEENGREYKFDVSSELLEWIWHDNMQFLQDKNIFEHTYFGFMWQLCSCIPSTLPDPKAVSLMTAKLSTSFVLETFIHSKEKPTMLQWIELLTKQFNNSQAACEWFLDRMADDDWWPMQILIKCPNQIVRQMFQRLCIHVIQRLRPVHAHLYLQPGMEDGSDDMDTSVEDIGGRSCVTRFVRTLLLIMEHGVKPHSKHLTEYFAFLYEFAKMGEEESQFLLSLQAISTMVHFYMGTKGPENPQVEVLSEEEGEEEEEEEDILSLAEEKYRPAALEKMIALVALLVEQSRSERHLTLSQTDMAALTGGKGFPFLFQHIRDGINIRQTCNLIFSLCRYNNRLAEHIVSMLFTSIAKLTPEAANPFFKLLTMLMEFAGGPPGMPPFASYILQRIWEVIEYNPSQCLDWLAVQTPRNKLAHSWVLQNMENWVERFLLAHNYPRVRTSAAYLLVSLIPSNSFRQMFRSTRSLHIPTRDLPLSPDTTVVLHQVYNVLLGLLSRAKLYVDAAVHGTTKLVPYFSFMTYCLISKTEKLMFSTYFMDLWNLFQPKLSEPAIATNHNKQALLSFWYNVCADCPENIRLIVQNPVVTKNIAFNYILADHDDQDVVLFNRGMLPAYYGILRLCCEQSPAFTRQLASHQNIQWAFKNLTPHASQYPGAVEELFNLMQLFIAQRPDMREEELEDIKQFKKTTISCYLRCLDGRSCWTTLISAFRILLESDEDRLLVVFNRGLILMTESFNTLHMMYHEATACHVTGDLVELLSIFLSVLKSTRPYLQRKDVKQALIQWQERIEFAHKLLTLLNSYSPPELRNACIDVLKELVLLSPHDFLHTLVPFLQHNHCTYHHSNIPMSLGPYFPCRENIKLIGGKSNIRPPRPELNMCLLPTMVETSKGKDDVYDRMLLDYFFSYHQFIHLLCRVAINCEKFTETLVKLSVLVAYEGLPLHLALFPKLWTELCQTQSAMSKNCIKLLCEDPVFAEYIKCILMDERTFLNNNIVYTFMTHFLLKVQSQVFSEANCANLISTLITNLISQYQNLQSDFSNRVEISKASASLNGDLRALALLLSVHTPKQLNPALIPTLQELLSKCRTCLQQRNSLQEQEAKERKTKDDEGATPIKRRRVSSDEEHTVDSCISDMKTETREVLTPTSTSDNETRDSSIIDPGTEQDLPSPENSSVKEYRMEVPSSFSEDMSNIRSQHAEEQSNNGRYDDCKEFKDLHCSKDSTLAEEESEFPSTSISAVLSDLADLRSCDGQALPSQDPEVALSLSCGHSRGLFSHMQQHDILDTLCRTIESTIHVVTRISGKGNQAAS

CN1C(=O)c2ccc(NC(=O)CCl)cc2C1=O
inactive: USP34 -0.233 | USP36 0.0568 | USP38 -0.169 | USP39 0.16 | USP4 -0.181
